Tau ThT inhib = blocks human tau fibril formation measured by thioflavin T. P10636. Potency, µM (top dose mostly 57.4 µM), inactives show at the highest dose activity, negative = inhibition, most hits filed as inhibitors. recombinant tau K18 P301L, heparin-induced fibrillization, ThT fluorescence. hit rate 2.1% among 270,000; also: % is scaled to controls: 0 for no effect and ±100 for the full control effect; nearly all actives have a fitted effect of over 55% in size
Target sequence (P10636 561-689 P618L limits assumed): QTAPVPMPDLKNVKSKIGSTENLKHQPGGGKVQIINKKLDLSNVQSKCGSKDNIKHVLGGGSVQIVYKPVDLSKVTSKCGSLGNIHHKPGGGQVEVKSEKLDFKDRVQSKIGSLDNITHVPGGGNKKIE
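Using a mix of unlabeled (15 uM) and Alexa 594-labeled (0.24 uM) tau K18 P301L, heparin-triggered fibrillization over 6 hr at 37 C was scored by ThT fluorescence.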
HTT ATP protect = protects HTT-Q103 PC12 cells, measured by ATP; PC12 HTT-Q103 induced, cytoprotection, ATP luminescence, 40 h; Potency, µM (series often up to 56.4 µM), without a hit: cytoprotection (ATP increase), actives largely listed as activators; hit rate 0.14% among 230,000; AID 1471; also: % of control where 0% means no effect; nearly all actives have a fitted effect of over 45% in size
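Rat PC12, Q103 Htt exon1-GFP fusion, ecdysone promoter; tebufenozide inducer 100 nM final; compound titration; qHTS, 1500 cells/well; ATPlite luminescent read.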
Tau fluor cs = counter-screen for tau fibril formation inhibitors; tau K18 P301L (four-repeat tau fragment) Alexa594 fluorescence, heparin fibrillization; hit rate 0.93% among 280,000; Potency, µM (titrated, usually from 57.7 µM), inactives show at the highest dose activity change, negative = decrease; also: % is scaled to controls: 0 for no effect and ±100 for the full control effect; nearly all actives have a fitted effect of over 55% in size
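Human K18 P301L tau (15 uM unlabeled plus 0.24 uM Alexa 594-labeled, final) in 100 mM sodium acetate pH 7 was mixed with compound and 20 uM heparin and incubated 6 hr at 37 C.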
Tau fibril FP = blocks human tau fibril formation measured by polarization; K18 P301L tau heparin fibrillization, Alexa594 FP, 6 h; hit rate 0.39% among 280,000; Potency, µM (titrated, usually from 57.7 µM), inactives show at the top dose activity, negative = inhibition, actives largely listed as inhibitors; AID 1468; also: % is scaled to controls: 0 for no effect and ±100 for the full control effect; nearly all actives have a fitted effect of over 55% in size
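K18 P301L tau (15 uM unlabeled/0.24 uM Alexa 594-labeled, final) + compound + heparin 20 uM final; 100 mM NaOAc pH 7; 6 hr 37 C; ThT 30 uM final added, 1 hr RT; FP ex 555/em 632 nm.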
HttQ103 aggreg = reduces HttQ103-GFP aggregates in PC12 cells. Potency, µM (titrated, usually from 46.1 µM), for the others: top-dose activity change, negative = inhibition, most hits filed as inhibitors. AID 1688. hit rate 1.1% among 220,000. PC12 HttQ103-GFP aggregates, Acumen cytometry, 40 h; also: % is scaled to controls: 0 for no effect and ±100 for the full control effect; nearly all actives have a fitted effect of over 60% in size
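Inducible Q103 Huntingtin exon 1–GFP PC12 line, 1500 cells/well in phenol red free DMEM with 5% equine and 5% calf serum. Tebufenozide 100 nM induced expression; compounds titrated; aggregates quantified by cytometry.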
Active calls of the source: *; ? = inconclusive; . = no result given; [ ] = remark or other dose. Only some compounds are listed: those with a hit (about 3.7% of all), similar ones and a draw of the others. Calls follow the shape of the dose curve; as a rule, active = well fitted curve in the direction sought with a large enough effect; inconclusive = small, poorly fitted or top-dose-only effect, or another doubt; inactive = no such curve, though single readings can be large; an effect the other way counts as inactive or inconclusive. Potency is read from the fitted curve at half-maximal effect.

SMILES	Tau ThT inhib	HTT ATP protect	Tau fluor cs	Tau fibril FP	HttQ103 aggreg
COc1ccc(-c2cc(=O)n(-c3nc4ccccc4[nH]3)[nH]2)cc1	31.6µM*	1.4%	?	-17.4%	0.0%
Cc1nc2cc(-c3cccc(F)c3)nn2c(C)c1CCC(=O)Nc1ccccc1C(N)=O	-10.0%	.	-13.2%	-12.4%	.
CN1C(=O)C(c2nnc(Nc3cccc4ccccc34)s2)C2CC1(C)Oc1ccccc12 (stereo unspecified)	1.8%	29.2%[10 µM]	-0.8%	-2.5%	-13.6%
Cc1ccc(C)c(S(=O)(=O)c2nnn3c2nc(Nc2ccc(F)c(Cl)c2)c2sccc23)c1	?	.	?	14.1µM*	.
O=C(O)c1cccc(CN2C(=O)S/C(=C/c3ccccc3[N+](=O)[O-])C2=O)c1	?	14.0%[10 µM]	-15.8%	?	9.0%[9.22 µM]
Cc1ccc2[nH]c(=O)c3cc(C(=O)NCc4cccc(Cl)c4)sc3c2c1	-7.2%	.	?	?	.
CCN1CCc2nc3sc(C(=O)Nc4cccc(Cl)c4C)c(N)c3cc2C1	10µM*	.	?	4.3%	.
CC1(C)S[C@@H]2[C@H](NC(=O)C3(N)CCCCC3)C(=O)N2[C@@H]1C(=O)O	.	-1.9%[10 µM]	.	.	.
N#CC(c1ccccc1)c1ccc2c(C(F)(F)F)cc(C(F)(F)F)nc2n1 (stereo unspecified)	?	-70.4%	?	?	22.4µM*
COc1ccc(N2C(=O)[C@@H]3[C@H](C2=O)[C@H]2c4ccccc4C=CN2[C@@H]3C(C)=O)cc1	15.8µM*	.	-27.0%	?	22.5%
COC(=O)N[C@@H](c1cccc(C)c1)[C@@H](C)[N+](=O)[O-]	-0.1%	-37.0%	-1.2%	2.2%	.
COc1cc(/C=N/Nc2nc3c(c(=O)n(C)c(=O)n3C)n2Cc2ccccc2)ccc1OC(=O)c1ccco1	?	-21.5%[10 µM]	7.94µM*[quencher]	?	-24.4%
CCc1c(C)c2ccc(O)c(CN3CCN(c4cc(Cl)ccc4C)CC3)c2oc1=O	-5.3%	.	-3.0%	-2.4%	.
O=C(Nc1nc2ccccc2s1)c1ccc(N2CCCCC2)c([N+](=O)[O-])c1	4.47µM*	-5.7%[10 µM]	?	-13.9%	-24.4%
CCC(Oc1ccccc1)C(=O)Nc1nnc(C(F)(F)F)s1 (stereo unspecified)	1.8%	-0.3%[10 µM]	-0.7%	1.7%	25.1µM*
O=C(Cc1c(F)cccc1Cl)Nc1ccncc1	-3.1%	29.8%[10 µM]	6.4%	1.4%	-17.1%
FC(F)Sc1ccc(NC(=S)NCc2ccccc2)cc1	-5.5%	-21.3%	?	?	-14.0%
Cc1ccc(N2NC(=O)/C(=C\c3cc4c(cc3[N+](=O)[O-])OCO4)C2=O)cc1C	14.1µM*	.	?	?	22.5%
CCOC(=O)/C(=N/Nc1ccc(Cl)cc1)Sc1nnnn1-c1ccc(C)cc1	-9.2%	4.7%[10 µM]	-21.0%	7.3%	2.51µM*
COc1ccc(Cc2nnc(N/N=C/c3ccc(O)cc3)[nH]c2=O)cc1OC	-8.5%	-83.5%[10 µM]	-14.2%	-6.3%	1.12µM*
COc1ccc(CNCCC(c2ccc3c(c2)OCO3)c2ccccc2OC)cc1 (stereo unspecified)	-8.1%	.	0.4%	-4.3%	.
Clc1ccc(CSc2ncnc3c2ncn3[C@@H]2CCCCO2)cc1	.	-7.9%[10 µM]	.	.	.
Cc1nnc(NC(=O)c2nc(S(=O)(=O)Cc3ccccc3)ncc2Cl)s1	?	.	-27.0%	?	.
CCCc1cc(=O)[nH]c(Nc2cc(C)cc(C)c2)n1	-15.1%	.	?	-12.8%	.
CC(=O)N1CCCc2cc(S(=O)(=O)N(C)CC(=O)Nc3cccc(C)c3C)ccc21	2.4%	.	3.1%	2.9%	.
SMILES	Tau ThT inhib	HTT ATP protect	Tau fluor cs	Tau fibril FP	HttQ103 aggreg
CCC(=O)/C=C1/Sc2ccc(OC)cc2N1CC	?	17.6%	-5.9%	-4.6%	-15.1%
CCCCCC(=O)Nc1nc(C)c(-c2csc(Nc3cc(Cl)ccc3OC)n2)s1	?	-54.6%	?	2.2%	-23.1%
O=C(NC1CCCC1)c1cc2nc(-c3ccccc3)cc(-c3ccccc3)n2n1	-1.7%	-84.8%[10 µM]	-3.0%	-6.1%	3.55µM*
CC1=C(c2ccc(C)cc2)S(=O)(=O)N(Cc2ccc(C(=O)Nc3ccc(F)cc3C)cc2)C1=O	-10.4%	.	-19.8%	2.1%	.
Cc1cc(C)n(-c2nc(N(c3ccccc3)c3ccccc3)nc(-n3nc(C)cc3C)n2)n1	20µM*	-15.2%[10 µM]	3.5%	?	-26.5%
COc1cc(NC(=O)c2ccco2)c(OC)cc1NC(=O)Nc1cccc(Cl)c1	?	-22.7%	12.6µM*[quencher]	9.1%	-9.6%

Screening results: PubChem BioAssay, National Center for Advancing Translational Sciences (NCATS)
